Test results taken from PubChem BioAssay (NCI).
This is part of a sample that, as a whole, favours compounds with a hit. Of some 79,000 tested, about 15% had one in any assay. Activity calls are given as the source filed them. Rule as the data show it: active = growth inhibition above about 70%; inactive = the rest.

Assay: NCI Yeast Anticancer Drug Screen. Data for the bub3 strain (AID 167)
Conditions: S. cerevisiae bub3 mutant strain, at 5.0 µM (retest, dose inferred, filed as 0.5), active compounds read high
Description: Growth inhibition of yeast strains with defined genetic alterations is measured as a screen for potential anti-cancer activity. Selected strains with alterations in DNA damage repair or cell cycle control were exposed to compounds and growth inhibition was measured relative to vehicle treated controls. The strain used in this assay is bub3

SMILES | growth inhibition
CCCC(C)(COC(N)=O)COC(=O)NC1CC1 (configuration not stated) | 0% (inactive)
C1CC[N-]CC1.C1CC[N-]CC1.N#C[S-].N#C[S-].[Cd] | 10% (inactive)
O=C1C=Cc2ccccc2C1=O | 36% (inactive)
O=C(O)C(F)(F)C(F)(F)C(=O)O | 5% (inactive)
CCOC(=O)C(c1ccsc1)P(=O)(OCC)OCC (configuration not stated) | 8% (inactive)
Nc1ccc(C(=O)O)c(C(=O)O)c1.[Cl][Sn]([Cl])([Cl])[Cl] | 1% (inactive)
N#CCC[CH2][Sn]([Br])([Br])[c]1ccccc1 | -6% (inactive)
COc1ccc(C[C@H]2NC[C@H](O)[C@H]2OC(C)=O)cc1 | 27% (inactive)
Cc1ccc(S(=O)(=O)N=S(=O)(CCCl)CCCl)cc1 | 9% (inactive)

Same assay, conditions: S. cerevisiae bub3 mutant strain, at 50.0 µM (retest, dose inferred, filed as 5.0), active compounds read high

SMILES | growth inhibition
CCCC(C)(COC(N)=O)COC(=O)NC1CC1 (configuration not stated) | -5% (inactive)
C1CC[N-]CC1.C1CC[N-]CC1.N#C[S-].N#C[S-].[Cd] | 73% (active)
O=C1C=Cc2ccccc2C1=O | 97% (active)
O=C(O)C(F)(F)C(F)(F)C(=O)O | 26% (inactive)
CCOC(=O)C(c1ccsc1)P(=O)(OCC)OCC (configuration not stated) | 87% (active)
Nc1ccc(C(=O)O)c(C(=O)O)c1.[Cl][Sn]([Cl])([Cl])[Cl] | -2% (inactive)
N#CCC[CH2][Sn]([Br])([Br])[c]1ccccc1 | 18% (inactive)
COc1ccc(C[C@H]2NC[C@H](O)[C@H]2OC(C)=O)cc1 | 99% (active)
Cc1ccc(S(=O)(=O)N=S(=O)(CCCl)CCCl)cc1 | 89% (active)

Same assay, conditions: S. cerevisiae bub3 mutant strain, at 50.0 µM, active compounds read high

SMILES | growth inhibition
CC1(C)OP23(NC(=O)OC2(C(F)(F)F)c2ccccc2O3)OC1(C)C (configuration not stated) | -41.6% (inactive)
CCCC(C)(COC(N)=O)COC(=O)NC1CC1 (configuration not stated) | -4.4% (inactive)
Cc1cc(OCC2=NCCN2)c(C)c(C)c1Cl | 9.2% (inactive)
O=C(O)c1ccc(I)cc1.[Ni] | 85% (active)
[O-]c1n[n+](C2CCCCC2)no1 | 2.4% (inactive)
CSC(SC)=C1C(=O)NC(=O)NC1=O | -10.1% (inactive)
NC(=O)C(CBr)NCc1ccccc1 (configuration not stated) | 6.7% (inactive)
O=C1C=Cc2ccccc2C1=O | 91.9% (active)
N.N.N.N.[Co+3].[O-][Cl+3]([O-])([O-])[O-].[OH3+].[OH3+] | -6% (inactive)
O=C([O-])Cc1ccccc1.O=[N+]([O-])O.[Co+3].[NH2-].[NH2-].[NH2-].[NH2-].[NH2-] | 14.8% (inactive)
O=C(O)C(F)(F)C(F)(F)C(=O)O | -3.15% (inactive)
CCOC(=O)C(c1ccsc1)P(=O)(OCC)OCC (configuration not stated) | 67.3% (inactive)
CCOP1(=S)NNP(=S)(OCC)NN1 (configuration not stated) | 10.2% (inactive)
Nc1ccc(C(=O)O)c(C(=O)O)c1.[Cl][Sn]([Cl])([Cl])[Cl] | 80.8% (active)
CCC(Cl)COP(=O)(OCC(Cl)CC)O/C(C)=C(\C)OP(=S)(OCC(Cl)CC)OCC(Cl)CC (configuration not stated) | 98.8% (active)
N#CCC[CH2][Sn]([Br])([Br])[c]1ccccc1 | 89.4% (active)
c1ccc2c(c1)[Se]c1ccccc1[Se]2 | 23.1% (inactive)
COc1ccc([Se]c2ccc(OC)cc2)cc1 | 21.4% (inactive)
COc1ccc(C[C@H]2NC[C@H](O)[C@H]2OC(C)=O)cc1 | 92.2% (active)
Nc1ccc([N+](=O)[O-])cc1Cl | 12.9% (inactive)
COC1=N[C@]2(O)C[C@]3(C)[C@@H](O)CC[C@H]3[C@@H]3CCC4=CC(=O)CC[C@]4(C)[C@]32S1 | 33.8% (inactive)
COc1cc(-c2[nH]ccc2Cl)oc1C1=C2N=C3C=C2C(C(C)C)C1CCCCCCCC3 (configuration not stated) | 88.3% (active)
CC(C)OC(=O)Nc1cccc(Cl)c1 | 0.3% (inactive)
Cc1ccc(S(=O)(=O)N=S(=O)(CCCl)CCCl)cc1 | 47.4% (inactive)
